Results as given in PubChem BioAssay (NCATS).
Inconclusive results are not listed. Activity calls are given as the source filed them. Unless noted, calls come from the whole dose curve.

Assays:
[1] = target: Bile acid receptor (Homo sapiens) (UniProt Q96RI1); assay: qHTS assay for small molecule antagonists of farnesoid X receptor signaling (AID 588526); note: % is set by controls: 0 for no effect and ±100 for the full control effect
Outline: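 Beta-lactamase reporter antagonist mode: HEK293T FXR-UAS-bla cells, titrated compound, CDCA stimulation, 16 h 37 C, CCF4 dye 2 h RT. Data normalized to CDCA 50 uM and DMSO; Hill-fit IC50.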

[2] = target: Bile acid receptor (Homo sapiens) (UniProt Q96RI1); assay: qHTS assay for small molecule agonists of farnesoid X receptor signaling (AID 588527); details: HEK293T FXR-UAS-bla, beta-lactamase ratio, 16 h; activation: stronger effect = higher value;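 note: series mostly up to about 77 µM; 0% = vehicle basal and 100% = reference agonist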
Outline: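 FXR-UAS-bla HEK293T cells (10% dialyzed FBS) preincubated 5-7 h at 37 C, then compounds at up to 92 uM for 16 h at 37 C. CCF4 beta-lactamase read-out after 2 h RT. Normalized to chenodeoxycholic acid (100 uM) and DMSO; Hill fit gave EC50 and efficacy.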

[3] = target: Glucocorticoid receptor (Homo sapiens) (UniProt P04150); assay: qHTS assay for small molecule agonists of glucocorticoid receptor signaling (AID 588532; active = well fitted curve in the direction sought with a large enough effect in the signal ratio, with a control signal flat; the % refers to the signal ratio;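 note: 100% = dexamethasone at 0.1 µM and 0% = DMSO only wells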); details: HeLa MMTV-bla, beta-lactamase ratio, agonist, 18 h; activation: stronger effect = higher value, percent of dexamethasone control, DMSO zero
Outline: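 Quantitative HTS using CellSensor MMTV-bla HeLa cells in charcoal/dextran-treated serum; compounds tested up to 92 uM. After 18 h at 37 C, CCF4 dye reported reporter induction.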

[4] = target: Peroxisome proliferator-activated receptor delta (Homo sapiens) (UniProt Q03181); assay: qHTS assay for small molecule agonists of peroxisome proliferator-activated receptor delta signaling (AID 588534);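 note: 0% = DMSO basal wells and 100% = positive control agonist at 10 µM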
Outline: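 Agonist-mode qHTS; reporter cells, 5 hrs 37 C pre-incubation; compound titration, 18 hrs 37 C; CCF4 dye, 2 hrs RT; fluorescence read. EC50/efficacy via Hill fit.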

[5] = qHTS assay for small molecule antagonists of peroxisome proliferator-activated receptor delta signaling (AID 588535; active = well fitted inhibition curve with a large enough effect in the signal ratio, with a control signal flat, not every such curve was filed as active; the % refers to the signal ratio;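 for max response: cells co-treated with a PPAR-delta agonist as stimulator during compound exposure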); details: HEK293T PPARd-UAS-bla, beta-lactamase FRET ratio, 18 h; 460 nm channel
Outline: (§1)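 Titrations were run on PPAR-delta-UAS-bla HEK293T cells in charcoal/dextran-stripped serum, incubated 18 h at 37 C. CCF4 fluorescence (460/530 nm) after 2 h RT; Hill equation yields IC50 and maximal response.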

[6] = target: Peroxisome proliferator-activated receptor delta (Homo sapiens) (UniProt Q03181); assay: as above
Outline: as §1

[7] = target: Vitamin D3 receptor (Homo sapiens) (UniProt P11473); assay: qHTS assay for small molecule agonists of vitamin D receptor signaling (AID 588543);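 note: 0% = DMSO basal and 100% = reference agonist control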
Outline: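 qHTS in agonist mode: compound titrations stimulate a VDR-driven β-lactamase reporter in HEK293T cells over 16 h at 37 °C. Response normalized to 50 nM 1α,25-dihydroxyvitamin D3 = 100%, DMSO = 0%; Hill fitting gives EC50 and maximal response.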

[8] = target: Thyroid hormone receptor beta (Homo sapiens) (UniProt P10828); assay: qHTS assay for small molecule agonists of thyroid hormone receptor beta signaling (AID 588545)
Outline: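 Agonist activity was read as beta-lactamase CCF4 fluorescence (405 ex, 460/530 em), scaled between DMSO (0%) and 10 nM T3 (100%), then Hill-fitted for EC50 and efficacy. HEK 293 TR-UAS-bla cells in 2% charcoal/dextran FBS medium were exposed 18 h at 37 C.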

[9] = qHTS assay for small molecule antagonists of retinoid X receptor alpha signaling (AID 588546; active = well fitted inhibition curve with a large enough effect in the signal ratio, with a control signal flat, not every such curve was filed as active; the % refers to the signal ratio;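 note: cells stimulated with 9-cis-retinoic acid as agonist; % is set by controls: 0 for no effect and ±100 for the full control effect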); details: HEK293T RXRa-UAS-bla, beta-lactamase ratio, antagonist mode; measured here: W530 green channel, cytotoxicity proxy
Outline: (§2)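 Beta-lactamase reporter inhibition, read as CCF4 fluorescence ratio (ex 405, em 460/530 nm) after 2 h at RT. HEK293T UAS-bla cells, 2500/well, were stimulated with 9-cis-RA at 500 or 100 nM final alongside test compound for 18 h at 37 C.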

[10] = target: Retinoic acid receptor RXR-alpha (Homo sapiens) (UniProt P19793); assay: as above; details: HEK293T RXRa-UAS-bla, beta-lactamase ratio, antagonist mode
Outline: as §2

[11] = target: Thyroid hormone receptor beta (Homo sapiens) (UniProt P10828); assay: qHTS assay for small molecule antagonists of thyroid hormone receptor beta signaling (AID 588547; active = well fitted inhibition curve with a large enough effect in the signal ratio, with a control signal flat, not every such curve was filed as active; the % refers to the signal ratio;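 note: cells stimulated with 0.4 nM T3 agonist during compound exposure; series mostly up to about 77 µM; % is set by controls: 0 for no effect and ±100 for the full control effect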); details: TR-UAS-bla HEK293, beta-lactamase ratio, antagonist mode, 18 h
Outline: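 Inhibition of T3-driven (0.4nM final) beta-lactamase reporter activity was measured over 0.59 nM to 92 uM compound after 18 h at 37 C. The cells were GripTite HEK293 TR-UAS-bla in charcoal/dextran-stripped serum, with CCF4 ratio read-out and IC50 from Hill fits.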

[12] = qHTS assay for small molecule activators of the nuclear factor-kappa B (NF-kB) signaling pathway (AID 651749; active = well fitted activation curve with a large enough effect in the signal ratio; the % refers to the signal ratio; note: series mostly up to about 77 µM; % of control where 0% means no effect); details: NF-kB-bla ME-180 cells, beta-lactamase FRET ratio, 16 h; activation: stronger effect = higher value
Outline: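 Activation measured after 16 hr compound treatment at 37C, 5% CO2, of 2,000 ME-180 cells/well stably expressing an NF-kB response element–driven beta-lactamase reporter, via FRET-disruption fluorescence.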

[13] = qHTS assay for environmental chemicals that activate the Aryl hydrocarbon Receptor (AhR) signaling pathway (AID 651777; active = well fitted curve in the direction sought with a large enough effect; an effect the other way counts as inactive or inconclusive; note: % of control where 0% means no effect; nearly all actives have a fitted effect of over 15% in size); details: 1A2-DRE human hepatoma cells, luciferase, 24 h; activation: stronger effect = higher value
Outline: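 1A2-DRE human hepatoma reporter line; 1,200 cells/well; cmpd or DMSO 24 h, 37 C/5% CO2; One-Glo 30 min RT; luciferase lum.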

[14] = target: Peroxisome proliferator-activated receptor alpha (Homo sapiens) (UniProt Q07869); assay: qHTS assay for small molecule agonists of the peroxisome proliferator-activated receptor alpha (PPARalpha) signaling pathway (AID 651778; active = well fitted curve in the direction sought with a large enough effect; an effect the other way counts as inactive or inconclusive; note: % of control where 0% means no effect); details: PathHunter PPARalpha complementation, chemiluminescence, 6 h; max response: stronger effect = higher value
Outline: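 Chemiluminescence from complemented enzyme reported PPARalpha activation in cells after 6 hr of compound treatment at 37 C. The detection reagent was incubated for 60 min at room temperature, and compounds were scored as agonists.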

[15] = qHTS assay for small molecule agonists of the antioxidant response element (ARE) signaling pathway measured by Nrf2-dependant transcriptional activity (AID 720636; active = well fitted curve in the direction sought with a large enough effect in the repeat runs; an effect the other way counts as inactive or inconclusive;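 note: HepG2 cells with an ARE-driven luciferase reporter; % of control where 0% means no effect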)
Outline: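 Cells: ARE-luc HepG2 with Nrf2-responsive luciferase. Medium contained 1% dialyzed FBS. Compound exposure lasted 16 hr at 37 C and 5% CO2, followed by ONE-Glo luciferase detection.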

[16] = qHTS assay for small molecule agonists of the antioxidant response element (ARE) signaling pathway measured by Nrf2-dependant transcriptional activity - cell viability counter screen (AID 720653; active = well fitted curve in the direction sought with a large enough effect in the repeat runs; an effect the other way counts as inactive or inconclusive; note: % is set by controls: 0 for no effect and ±100 for the full control effect); details: ARE-bla HepG2 viability, CellTiter-Glo ATP luminescence, 16 h; max response: stronger effect = lower value
Outline: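 Cytotoxicity counter screen: intracellular ATP quantified by CellTiter-Glo luminescence in the same ARE-bla HepG2 plates, after 16 h compound exposure and a 2 h beta-lactamase substrate step.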

[17] = qHTS assay for cell viability of HEK293 cells (AID 743288; active = well fitted curve in the direction sought with a large enough effect; an effect the other way counts as inactive or inconclusive; note: % is set by controls: 0 for no effect and ±100 for the full control effect; nearly all actives have a fitted effect of over 50% in size); details: ATP luminescence (CellTiter-Glo), 18 h; max response: stronger effect = lower value
Outline: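 Quantitative high-throughput screen: compounds were pinned onto parental HEK293 cells (2,000 per well) after a minimum 5 h settling at 37 C, incubated 18 h at 37 C, and intracellular ATP measured by luciferase luminescence.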

[18] = qHTS assay for cell viability of the p53RE-bla HCT-116 cell line (AID 743292; active = well fitted curve in the direction sought with a large enough effect; an effect the other way counts as inactive or inconclusive; note: % is set by controls: 0 for no effect and ±100 for the full control effect; nearly all actives have a fitted effect of over 55% in size)
Outline: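 HCT-116 p53RE-bla cells seeded 4,000/well; 5 h at 37 C; compound (DMSO) added; 16 h at 37 C; CellTiter-Glo added, 30 min RT; luminescence read.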

[19] = qHTS assay for small molecule agonists of retinoid X receptor alpha signaling (AID 588544); details: HEK293T RXRa-UAS-bla, beta-lactamase reporter, 18 h; 530 nm emission; note: potency is the fitted concentration of half-maximal effect;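 for activation: 0% = DMSO basal wells and 100% = reference agonist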
[20] = target: Retinoic acid receptor RXR-alpha (Homo sapiens) (UniProt P19793); assay: as above

Chain of Bile acid receptor (Homo sapiens) (Q96RI1 whole entry, looked up): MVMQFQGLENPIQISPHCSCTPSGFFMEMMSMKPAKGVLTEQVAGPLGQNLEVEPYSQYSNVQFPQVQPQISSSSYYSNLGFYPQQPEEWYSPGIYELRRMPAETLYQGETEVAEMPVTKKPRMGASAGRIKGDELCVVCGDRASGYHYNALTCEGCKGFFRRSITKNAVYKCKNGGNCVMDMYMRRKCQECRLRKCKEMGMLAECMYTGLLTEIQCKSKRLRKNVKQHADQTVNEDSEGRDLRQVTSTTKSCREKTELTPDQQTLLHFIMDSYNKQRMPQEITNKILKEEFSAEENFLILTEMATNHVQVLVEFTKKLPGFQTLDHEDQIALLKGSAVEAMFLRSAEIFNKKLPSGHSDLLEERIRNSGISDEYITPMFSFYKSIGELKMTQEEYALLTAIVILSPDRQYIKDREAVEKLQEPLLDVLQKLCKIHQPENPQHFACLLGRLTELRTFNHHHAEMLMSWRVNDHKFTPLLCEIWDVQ
Chain of Peroxisome proliferator-activated receptor alpha (Homo sapiens) (Q07869 whole entry, looked up): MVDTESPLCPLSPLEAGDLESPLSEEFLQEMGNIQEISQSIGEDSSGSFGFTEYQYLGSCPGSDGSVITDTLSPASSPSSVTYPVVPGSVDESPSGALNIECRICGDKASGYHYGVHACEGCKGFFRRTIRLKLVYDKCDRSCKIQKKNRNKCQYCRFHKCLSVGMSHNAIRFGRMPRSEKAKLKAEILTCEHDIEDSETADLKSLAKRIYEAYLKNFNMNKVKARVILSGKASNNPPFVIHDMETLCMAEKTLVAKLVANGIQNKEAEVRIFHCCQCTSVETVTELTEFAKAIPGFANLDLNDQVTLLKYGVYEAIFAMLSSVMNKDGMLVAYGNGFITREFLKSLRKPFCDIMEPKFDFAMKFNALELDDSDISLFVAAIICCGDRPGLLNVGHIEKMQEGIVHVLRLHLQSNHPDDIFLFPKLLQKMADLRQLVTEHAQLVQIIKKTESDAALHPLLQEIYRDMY
Chain of Peroxisome proliferator-activated receptor delta (Homo sapiens) (Q03181 whole entry, looked up): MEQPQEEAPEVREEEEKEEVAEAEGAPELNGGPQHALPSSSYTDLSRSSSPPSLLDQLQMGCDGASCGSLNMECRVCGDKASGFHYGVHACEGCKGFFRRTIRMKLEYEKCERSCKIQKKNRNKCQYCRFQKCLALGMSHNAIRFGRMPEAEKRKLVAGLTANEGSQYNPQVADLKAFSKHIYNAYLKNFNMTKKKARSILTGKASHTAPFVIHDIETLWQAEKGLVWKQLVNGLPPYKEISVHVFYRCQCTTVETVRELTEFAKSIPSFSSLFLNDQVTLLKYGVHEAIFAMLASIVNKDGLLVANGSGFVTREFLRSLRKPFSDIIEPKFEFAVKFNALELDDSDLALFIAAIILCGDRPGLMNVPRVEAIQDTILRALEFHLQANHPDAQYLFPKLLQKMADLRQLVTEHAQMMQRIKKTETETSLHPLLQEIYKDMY
Chain of Retinoic acid receptor RXR-alpha (Homo sapiens) (P19793 whole entry, looked up): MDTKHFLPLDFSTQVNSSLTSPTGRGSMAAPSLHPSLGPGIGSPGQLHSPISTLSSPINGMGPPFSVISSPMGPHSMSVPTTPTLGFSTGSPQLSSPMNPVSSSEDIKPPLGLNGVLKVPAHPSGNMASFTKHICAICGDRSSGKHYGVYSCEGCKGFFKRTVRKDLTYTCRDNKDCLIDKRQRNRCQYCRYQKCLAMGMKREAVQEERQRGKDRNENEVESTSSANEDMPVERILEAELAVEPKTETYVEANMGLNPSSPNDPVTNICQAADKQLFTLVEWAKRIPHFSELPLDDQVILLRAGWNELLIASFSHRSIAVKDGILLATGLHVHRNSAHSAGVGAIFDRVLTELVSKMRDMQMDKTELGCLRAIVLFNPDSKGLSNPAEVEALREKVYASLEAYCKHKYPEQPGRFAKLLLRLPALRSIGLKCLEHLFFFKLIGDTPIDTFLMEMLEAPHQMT
Chain of Vitamin D3 receptor (Homo sapiens) (P11473 whole entry, looked up): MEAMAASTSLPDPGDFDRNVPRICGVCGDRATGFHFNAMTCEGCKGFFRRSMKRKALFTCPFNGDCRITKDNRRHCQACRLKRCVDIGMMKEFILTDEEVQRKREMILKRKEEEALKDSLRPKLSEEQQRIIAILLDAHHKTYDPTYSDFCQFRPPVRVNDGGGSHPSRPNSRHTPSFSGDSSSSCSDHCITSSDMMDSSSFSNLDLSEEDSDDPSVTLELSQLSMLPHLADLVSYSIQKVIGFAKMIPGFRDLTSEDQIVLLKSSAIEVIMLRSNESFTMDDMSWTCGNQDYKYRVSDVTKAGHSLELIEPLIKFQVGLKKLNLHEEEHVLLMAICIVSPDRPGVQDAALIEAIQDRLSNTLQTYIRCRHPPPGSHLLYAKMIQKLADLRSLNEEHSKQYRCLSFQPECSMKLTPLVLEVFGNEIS
Chain of Glucocorticoid receptor (Homo sapiens) (P04150 whole entry, looked up): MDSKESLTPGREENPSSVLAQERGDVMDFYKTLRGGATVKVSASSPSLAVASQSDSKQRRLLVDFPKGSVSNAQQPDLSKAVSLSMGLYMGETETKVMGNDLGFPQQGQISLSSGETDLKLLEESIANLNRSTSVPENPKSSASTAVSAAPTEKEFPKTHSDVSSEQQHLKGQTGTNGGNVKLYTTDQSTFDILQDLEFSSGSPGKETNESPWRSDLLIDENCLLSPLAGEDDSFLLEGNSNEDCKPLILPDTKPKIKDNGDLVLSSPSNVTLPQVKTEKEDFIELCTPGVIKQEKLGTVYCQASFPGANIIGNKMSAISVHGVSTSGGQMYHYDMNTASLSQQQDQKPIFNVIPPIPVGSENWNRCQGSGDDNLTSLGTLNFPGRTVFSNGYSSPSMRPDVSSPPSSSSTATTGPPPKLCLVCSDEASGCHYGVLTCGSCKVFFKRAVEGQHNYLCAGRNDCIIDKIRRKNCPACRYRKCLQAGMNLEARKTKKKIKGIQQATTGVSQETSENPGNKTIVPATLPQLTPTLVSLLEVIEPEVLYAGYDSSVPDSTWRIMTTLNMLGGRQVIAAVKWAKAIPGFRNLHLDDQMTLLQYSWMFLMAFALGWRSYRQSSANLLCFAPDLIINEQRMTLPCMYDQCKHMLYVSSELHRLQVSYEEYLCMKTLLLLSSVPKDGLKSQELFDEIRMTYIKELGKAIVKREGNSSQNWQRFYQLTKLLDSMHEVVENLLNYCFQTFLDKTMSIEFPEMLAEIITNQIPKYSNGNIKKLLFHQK
Chain of Thyroid hormone receptor beta (Homo sapiens) (P10828 whole entry, looked up): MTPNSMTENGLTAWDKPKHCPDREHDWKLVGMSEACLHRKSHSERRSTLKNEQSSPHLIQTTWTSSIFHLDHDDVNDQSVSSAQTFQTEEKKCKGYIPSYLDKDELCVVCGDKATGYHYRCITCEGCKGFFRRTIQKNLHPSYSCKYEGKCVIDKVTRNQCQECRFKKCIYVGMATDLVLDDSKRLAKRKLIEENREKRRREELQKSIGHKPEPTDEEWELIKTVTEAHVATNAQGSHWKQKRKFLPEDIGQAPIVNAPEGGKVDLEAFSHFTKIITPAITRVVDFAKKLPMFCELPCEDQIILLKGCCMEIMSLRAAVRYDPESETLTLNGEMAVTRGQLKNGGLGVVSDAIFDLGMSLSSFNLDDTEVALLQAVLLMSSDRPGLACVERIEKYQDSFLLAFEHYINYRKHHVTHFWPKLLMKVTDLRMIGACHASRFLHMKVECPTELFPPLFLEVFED

CCC[CH2][Sn]([CH2]CCC)([CH2]CCC)[CH2]CCC
6.88%: max response [9]
0.148%: max response [5]
inactive: Potency [1] | activation [2] 3.44% | activation [3] -2.61% | outcome [4] | Potency [6] | outcome [7] | Potency [8] | max response [10] 4.03% | activity change % (negative = inhibition) [11] -9.45% | activation [12] 1.03% | activation [13] 0.926% | max response [14] -1.25% | Potency [15] | max response [16] 1.93% | max response [17] -5.3% | Potency [18]

CN/C(=N/[N+](=O)[O-])NCC1CCOC1 (configuration not stated)
inactive: Potency [1] | activation [2] -2.75% | activation [3] 0.122% | outcome [4] | Potency [6] | outcome [7] | Potency [20] | activity change % (negative = inhibition) [11] -1.83% | activation [12] -0.877% | activation [13] -0.372% | max response [14] -0.384% | max response [16] -9.26% | max response [17] -6.54%
-9.02%: max response [19]
22.2%: max response [5]

CC(Oc1cc(Cl)c(Cl)cc1Cl)C(=O)O (configuration not stated)
-8.77%: max response [19]
52.3%: max response [5]
inactive: Potency [1] | activation [2] -3.32% | activation [3] -0.156% | outcome [4] | Potency [6] | outcome [7] | Potency [20] | activation [13] 2.71% | max response [14] -0.109% | Potency [15] | max response [16] 15.3% | max response [17] 0.242% | Potency [18]
-19.8%: max response [9]

Clc1ccc([C@@]2(Cn3cncn3)C[C@@H](Br)CO2)c(Cl)c1
-15.6%: max response [9]
-0.908%: max response [5]
inactive: Potency [1] | activation [2] 3.84% | activation [3] -12.1% | outcome [4] | Potency [6] | outcome [7] | Potency [8] | max response [10] -32.6% | activity change % (negative = inhibition) [11] 11.5% | activation [13] 1.89% | max response [14] -2.47% | Potency [15] | max response [16] 2.35% | max response [17] -20.7% | Potency [18]

CCC(C)(c1ccc(O)cc1)c1ccc(O)cc1
inactive: Potency [1] | activation [2] 1.29% | Potency [20] | Potency [8] | activity change % (negative = inhibition) [11] 5.47% | activation [12] -1.76% | activation [13] -1.12% | max response [14] -1.57% | Potency [15] | max response [16] -14.2% | max response [17] -0.148% | Potency [18]
3.09%: max response [19]

Clc1ccc([C@@]2(Cn3cncn3)C[C@H](Br)CO2)c(Cl)c1
inactive: Potency [1] | activation [2] -2.3% | activation [3] 2.56% | Potency [8] | activity change % (negative = inhibition) [11] 2.29% | activation [12] -1.71% | activation [13] 1.22% | max response [14] 0.534% | Potency [15] | max response [16] -1.58% | max response [17] -14.4% | Potency [18]
active: Potency [20] 14.1 µM
-6.47%: max response [9]
-2.9%: max response [19]

CC(O)CN(CC(C)O)CC(C)O (configuration not stated)
-32.2%: max response [5]
-0.813%: max response [9]
inactive: Potency [1] | activation [2] 0.256% | activation [3] 4.4% | Potency [6] | Potency [8] | max response [10] 3.2% | activity change % (negative = inhibition) [11] 25% | max response [14] -2.83% | Potency [15] | max response [16] -8.2% | Potency [18]
